# PGC1a acetyl inh – inhibitors of PGC1a acetylation signal, primary screen, cell-based, U2OS, AlphaScreen, inhibitor mode. inhibition, % at 15.6 µM. 350,000 tested, 0.17% active. AlphaScreen anti-acetyl-lysine; with virally co-expressed GCN5 acetyltransferase;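 active = every replicate shows inhibition of at least 40%; inconclusive = mean inhibition at least 40% but some replicate below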
# PAX8 inh HTS – inhibitors of PAX8-driven TPO luciferase reporter, primary screen, RMG-I cells, single concentration | SteadyGlo, 24 h | inhibition, % at 12.6 µM | 360,000 tested, 1.2% active | AID 652154, 2013;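 active = mean replicate inhibition at least 60% with every replicate also reaching 60%; inconclusive = only one of the two criteria is met; inactive = mean below 60% and not all replicates reaching 60%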;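 note: luciferase light reporting Pax8 driven TPO promoter activity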
# LGR2 inh – inhibitors of bursicon-induced LGR2 CRE-luciferase signal, primary screen, cell-based, HEK293, CRE-luciferase reporter, bursicon stimulation | bursicon-stimulated, 4 h | 380,000 tested, 0.35% active | AID 720647, 2013 | Drosophila bursicon receptor LGR2 (rickets) | inhibition, % at 9.99 µM;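 active = drop in luminescence signal, shown as inhibition above about 50% in the replicate tests, limit read from the data, passing the limit was not always enough; inconclusive = probably only some replicates passing the limit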;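 note: agonist challenge used bursicon conditioned medium at about half maximal strength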
# MITF TRPM1 inh – inhibitors of MITF-dependent TRPM1 promoter reporter, primary screen, cell-based, SK-MEL-5, single point, luciferase; SK-MEL-5 TRPM1 promoter luciferase, 24 h; inhibition, % at 12.5 µM; 330,000 tested, 0.83% active; AID 488899, 2010;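 active = mean inhibition across replicates of 60% or more, whatever share of single replicates reaches that level; inconclusive = some that reach 60%, reason not given; inactive = mean inhibition across replicates below 60%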
# EBV LMP1 NFkB – EBV LMP1-driven NF-kappaB luciferase reporter inhibitors, primary screen, cell-based, luminescence, single point; LMP1-induced NF-kappaB luciferase reporter cells; inhibition, % at 12.5 µM; 350,000 tested, 0.69% active; AID 504558, 2011; in the data active = inhibition above about 41%; inconclusive = no clear call, values can overlap the other calls
# EWS-Fli inh – EWS/Fli-driven NR0B1 reporter inhibitors, primary screen, A673 cells, NR0B1 luciferase, luminescence, MLPCN library; viability-normalised; inhibition, % at 12.6 µM; 350,000 tested, 0.67% active; AID 651661, 2012;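 active = mean inhibition of at least 50% after viability correction, with every replicate also passing that limit; inconclusive = mean reaches 50% but only one of two replicates passes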;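 note: firefly luciferase signal divided by Alamar Blue viability fluorescence both relative to DMSO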
# A number is an active result; – = inactive; ? = inconclusive; · = no result shown; ! = not active in a repeat. Rows were chosen to be rich in hits. Some 2.2% of all compounds tested hit in one or more screens of this group.
SMILES,PGC1a acetyl inh,PAX8 inh HTS,LGR2 inh,MITF TRPM1 inh,EBV LMP1 NFkB,EWS-Fli inh
O=C(C[C@@H]1C[C@@H]2c3cc(NC(=O)Nc4ccccc4F)ccc3O[C@@H]2[C@@H](CO)O1)NCc1ccc(Oc2ccccc2)cc1,84,–,–,·,·,–
Cc1ccc2nc(-c3ccco3)c(Cc3ccccc3)n2c1,–,66,–,·,·,–
COC(=O)C[C@H]1C[C@@H]2c3cc(NC(=O)Nc4ccc(F)cc4)ccc3O[C@@H]2[C@H](CO)O1,–,–,–,·,·,–
C[C@H](CO)N1C[C@H](C)[C@@H](CN(C)C(=O)Nc2ccc3c(c2)OCO3)Oc2ccc(NS(C)(=O)=O)cc2CC1=O,–,–,–,·,·,–
O=C(C1CCCCC1)N1CCN(c2ncccn2)CC1,–,·,–,–,48,·
CC(C)CC[n+]1ccccc1/C=C/c1ccc(N(C)C)cc1,–,82,–,73,–,–
CCN=C1S/C(=C\c2cc(OCC)c(O)cc2Br)C(=O)N1CC,·,–,–,–,53.6,·
CCCN1CCc2[nH]c(=S)[nH]c(=O)c2C1,·,72,–,–,–,–
CCN1[C@@H]2c3ccc(-c4ccc(F)cc4)c(=O)n3C[C@H]1[C@H](CO)[C@H]2C(=O)Nc1nccs1,·,·,–,·,·,–
O=C(N/N=C/c1sc(N2CCOCC2)nc1-c1ccccc1)c1ccccc1Cl,–,–,–,–,–,–
O=C(O)/C=C/C(=O)NCc1ccccc1,–,81.7,–,–,–,–
Cc1ccccc1S(=O)(=O)N1C[C@@H]2N[C@H](C1)C2c1ccc(-c2cccc(C#N)c2)cc1 (some centres not stated),–,94!,?,·,·,–
COCC(=O)N1CC2(C1)CN(C(=O)CN1CCOCC1)[C@@H](CO)c1c2c2ccc(OC)cc2n1C,–,·,–,·,·,–
C[C@@H]1CCCCO[C@@H](CN(C)Cc2ccc3c(c2)OCO3)[C@H](C)CN([C@H](C)CO)C(=O)c2cc(NC(=O)Nc3ccc(C(F)(F)F)cc3)ccc2O1,–,–,–,·,·,–
CNc1c2cccc(C)c2nc2c(C(=O)NCCN(C)C)cccc12,·,–,–,100.2,90.5,58.3
C[C@@H]1CCCCO[C@@H](CN(C)C(=O)c2ccccc2)[C@@H](C)CN([C@@H](C)CO)C(=O)c2cc(NC(=O)Cc3ccccc3)ccc2O1,–,–,–,·,·,–
COc1ccc(S(=O)(=O)N2CCC(C)CC2)cc1OC,–,–,–,–,–,–
COC(=O)c1ccc2c(c1)C(NC(C)=O)CCc1cc(OC)c(OC)c(OC)c1-2 (configuration not stated),–,85,–,–,–,–
COC(=O)C[C@H]1CC[C@H]2[C@@H](COC[C@@H](O)CN2S(=O)(=O)c2ccccc2C)O1,–,–,–,·,·,–
Cc1ccc(S(=O)(=O)N2C[C@H]3n4c(=O)ccc(=O)n4C[C@H](OC(=O)NCc4ccccc4)[C@@]3(O)C2)cc1,–,–,–,·,–,–
Oc1c(Br)cc(Br)cc1/C=N/Nc1ccc(Cl)nn1,·,–,–,66,45,–
O=C(Cc1ccncc1)NCC[C@H]1CC[C@@H](NC(=O)C2CC2)[C@H](CO)O1,62,–,–,·,·,–
COc1cccc(NC(=O)N2C[C@H](O)COC[C@H]3O[C@@H](CC(=O)N(C)C)CC[C@@H]32)c1,–,–,–,·,·,–
Cc1nn(-c2ccccc2)c(Cl)c1C(=O)NCC(=O)O,–,·,·,–,–,·
COc1cc(CC(=O)NC2CCCc3ccccc32)cc(OC)c1OC (configuration not stated),·,–,–,–,–,–
SMILES,PGC1a acetyl inh,PAX8 inh HTS,LGR2 inh,MITF TRPM1 inh,EBV LMP1 NFkB,EWS-Fli inh
Cc1nc(SCCC(=O)O)c2cc(-c3ccccc3)sc2n1,·,–,–,–,–,62.9
O=C(NCCc1ccccc1)C1CCN(S(=O)(=O)N2CCCC2)CC1,–,·,–,–,–,–
c1ccc(-c2c[n+]3c(n2-c2ccccc2)SCC3)cc1,–,–,–,·,·,–
O=[N+]([O-])c1c(Nc2cccc(O)c2)cc(Cl)c2nonc12,·,111.7,–,77.5,56.0,59.4
FC(F)Sc1ccc(-n2c(-c3ccc(Cl)cc3)c[n+]3c2CCC3)cc1,·,67.3,–,–,–,–
CN(CC(=O)Nc1ccccc1Cl)C(=O)COC(=O)c1nc(Cl)c(Cl)c(Cl)c1Cl,–,–,–,73.5,–,–
CN(C)c1ccc(/C=C(\C#N)c2ccccc2)cc1,–,·,·,–,–,·
O=C(N/N=C/c1cc([N+](=O)[O-])ccc1N1CCNCC1)c1ccc([N+](=O)[O-])cc1,–,·,·,84,–,·
CC(C)(C)NC(=S)N1CCC(C(=O)c2ccc(Cl)cc2)CC1,–,–,–,–,42,–
CCN1CCN(c2ccc(Nc3ccnc4ccccc34)cc2)CC1,–,–,–,64.1,–,–
CCOc1ccc2nc3cc(N=Nc4ccc(N)nc4N)ccc3c(N)c2c1,–,·,·,73,–,·
CN(C)C(=O)c1cccc(-c2ccc3c(c2)[C@H]2[C@H](CCN2C(=O)c2ccncc2)[C@H](CO)N3C)c1,–,–,–,·,·,–
O=[N+]([O-])c1c(NCCCO)cc(Sc2nc3ccccc3s2)c2nonc12,58.2,·,–,69.8,–,·
CC(Oc1ccc2c3c(c(=O)oc2c1)CCC3)C(=O)N[C@@H](Cc1ccccc1)C(=O)O (some centres not stated),74.6,·,·,–,–,–
C[C@H]1CN([C@@H](C)CO)S(=O)(=O)c2ccc(-c3cncnc3)cc2O[C@@H]1CN(C)C(=O)c1cccc(F)c1,–,–,–,·,·,–
CCOC(=O)N1C(=O)[C@@](c2ccc(Cl)cc2)(C(C)C)N1C(=O)OCC,–,68.9,?,–,–,–
CCN1/C(=C/c2cc[n+](CCCS(=O)(=O)[O-])c3ccccc23)Sc2ccccc21,·,–,–,–,–,–
CCOc1cccc(C(=O)Nc2cccc(C(C)=O)c2)c1,–,–,–,–,–,·
CN(Cc1ccccc1)N=Nc1nc[nH]c1C(N)=O,–,87.0,–,·,·,–
CC(C)NC(=O)N(C)C[C@H]1OCCCC[C@@H](C)Oc2ccc(NS(=O)(=O)c3ccc(Cl)cc3)cc2C(=O)N([C@H](C)CO)C[C@H]1C,–,–,–,·,·,–
Cc1noc(C)c1NC(=O)N(C)C[C@@H]1Oc2ccc(NS(=O)(=O)c3ccc(Cl)cc3)cc2CC(=O)N([C@H](C)CO)C[C@H]1C,–,–,–,·,·,–

# Assay outcomes: PubChem, Broad Institute
